These results are taken from PubChem BioAssay (NCI).

Some test systems named below: SR leukemia; RPMI-8226 leukemia; OVCAR-8 ovarian; OVCAR-5 ovarian; OVCAR-4 ovarian; SK-OV-3 ovarian; IGROV1 ovarian; OVCAR-3 ovarian; HS 578T breast; NCI/ADR-RES ovarian; T-47D breast; BT-549 breast; MDA-MB-435 melanoma; SW-620 colon; MCF7 breast; HCT-116 colon; HCC-2998 colon; KM12 colon.
What all share (test): NCI-60 one-dose screen, 48 h (100 = growth as untreated, 0 = no growth, -100 = all killed)
Common to all, as to settings: 10 µM unless noted

The panel holds about 83,000 compounds, 20% with a hit somewhere; the sample as a whole holds those more often.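 Values shown are percent growth following 48 h exposure of cells in 96-well plates to a single concentration of compound; below 10 was considered active.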 Unmarked numbers belong to inactive results. Active and inactive are the calls of the source.

Consider `C=C1C(=O)O[C@H]2[C@H]1CC/C(COC(=O)NCc1cn(C)c3ccccc13)=C\CC[C@@]1(C)O[C@@H]21`, for which the growth in the assay on SR leukemia was 6.96% (active); in the assay with RPMI-8226 leukemia it was -29.3% (active); in the assay on OVCAR-8 ovarian, 4.58% (active); in the assay with OVCAR-5 ovarian it was 23%; with OVCAR-4 ovarian, 12%; with SK-OV-3 ovarian it was 60.2%. For the same compound, the growth in the assay with IGROV1 ovarian was 0.634% (active); in the assay with OVCAR-3 ovarian, -80.8% (active); in the assay on HS 578T breast, 49.6%; in the assay on NCI/ADR-RES ovarian it was 19%; in the assay with T-47D breast it was -54.1% (active); in the assay on BT-549 breast it was -54.3% (active). Moreover, the growth in the assay with MDA-MB-435 melanoma is -30.4% (active); with SW-620 colon, -48.4% (active); with MCF7 breast, 3.65% (active); in the assay on HCT-116 colon, -97.2% (active); in the assay on HCC-2998 colon it was 49.1%; with KM12 colon it was 39.5%.

As for `COc1cc(OC)c2sc(-c3ccc(-n4cncc4-c4ccc(OC)c(N)c4)cc3)nc2c1`, the growth was 73.8% with SR leukemia; 51.8% in the assay with RPMI-8226 leukemia; 84.3% in the assay on OVCAR-8 ovarian; 101% with OVCAR-5 ovarian; 78% in the assay on OVCAR-4 ovarian; 123% in the assay with SK-OV-3 ovarian. The growth in the assay on IGROV1 ovarian was 98.2%; in the assay with OVCAR-3 ovarian it was 77.4%; in the assay on HS 578T breast it was 94.1%; with NCI/ADR-RES ovarian, 77.4%; in the assay with T-47D breast, 77.2%; in the assay on BT-549 breast, 75.2%. For the same compound, the growth with MDA-MB-435 melanoma was 68.8%; in the assay on SW-620 colon, 89.1%; in the assay with MCF7 breast, 67.3%; in the assay with HCT-116 colon, 66%; with HCC-2998 colon it was 91.8%; in the assay on KM12 colon it was 77.7%.

Turning to `COc1ccc(NC(=O)Cn2c(=O)sc3c(-c4ccc(Cl)cc4)cc(-c4ccc(Cl)cc4)nc32)cc1`, the growth in the assay on SR leukemia was 63.3%; in the assay on RPMI-8226 leukemia, 116%; in the assay with OVCAR-8 ovarian, 107%; in the assay with OVCAR-5 ovarian it was 111%; in the assay with OVCAR-4 ovarian, 98.3%; with SK-OV-3 ovarian, 102%. The growth is 92.3% with IGROV1 ovarian; 115% in the assay with OVCAR-3 ovarian; 108% with HS 578T breast; 89.2% with NCI/ADR-RES ovarian; 79.9% in the assay on T-47D breast; 87.6% in the assay with BT-549 breast. Further, the growth is 102% in the assay on MDA-MB-435 melanoma; 99.6% with SW-620 colon; 89.2% with MCF7 breast; 88.1% in the assay with HCT-116 colon; 104% in the assay on HCC-2998 colon; 99.7% in the assay on KM12 colon.

For the compound `CC1CCN(CCCCCOc2ccc3oc4ccc(Cl)cc4c(=O)c3c2)CC1`, the growth in the assay with SR leukemia was 14.9%; with RPMI-8226 leukemia it was 35.4%; with OVCAR-8 ovarian, 59.7%; with OVCAR-5 ovarian, 72.9%; in the assay with OVCAR-4 ovarian, 77.3%; with SK-OV-3 ovarian, 84.3%. The growth with IGROV1 ovarian is 70.4%; with OVCAR-3 ovarian it was 74.6%; with HS 578T breast, 86.5%; in the assay with NCI/ADR-RES ovarian it was 71.6%; in the assay on T-47D breast, 63.4%; with BT-549 breast it was 76.2%. Further, the growth was 21.4% in the assay on MDA-MB-435 melanoma; 46.7% in the assay on SW-620 colon; 59.8% with MCF7 breast; 23.9% with HCT-116 colon; 78.4% in the assay with HCC-2998 colon; 62.3% in the assay with KM12 colon.

On to `COc1ccccc1CNCCCN1C(=O)c2ccc3c4c(ccc(c24)C1=O)C(=O)N(CCCCNCCCN)C3=O`, for which the growth is 11.3% in the assay with SR leukemia; 10.6% in the assay on RPMI-8226 leukemia; -16% (active) with OVCAR-8 ovarian; 69.8% with OVCAR-5 ovarian; -90.4% (active) in the assay on OVCAR-4 ovarian; 56.9% with SK-OV-3 ovarian. Further, the growth with IGROV1 ovarian is -25% (active); in the assay on OVCAR-3 ovarian it was -30.4% (active); in the assay on HS 578T breast, 31.5%; with NCI/ADR-RES ovarian it was 72.6%; in the assay with T-47D breast, -45.4% (active); with BT-549 breast, 58%. The growth in the assay with MDA-MB-435 melanoma is -70% (active); in the assay on SW-620 colon, -25% (active); in the assay on MCF7 breast, -41.7% (active); in the assay with HCT-116 colon it was -11% (active); in the assay with HCC-2998 colon, -6.41% (active); with KM12 colon it was 10.7%.

Turning to `C=C1C(=O)O[C@H]2[C@H]1CC/C(COC(=O)NCc1cccc(OC)c1)=C\CC[C@@]1(C)O[C@@H]21`, the growth in the assay on SR leukemia is 8.59% (active); in the assay on RPMI-8226 leukemia, -23.1% (active); in the assay with OVCAR-8 ovarian it was 46.1%; in the assay with OVCAR-5 ovarian it was 66.6%; in the assay with OVCAR-4 ovarian it was 49%; in the assay with SK-OV-3 ovarian, 71.6%. Further, the growth in the assay on IGROV1 ovarian is 32.8%; with OVCAR-3 ovarian it was -7.55% (active); in the assay with HS 578T breast, 75.7%; with NCI/ADR-RES ovarian, 57.3%; in the assay on T-47D breast, 11.9%; in the assay on BT-549 breast it was 16.6%. Further, the growth is 45.5% in the assay on MDA-MB-435 melanoma; -35.4% (active) in the assay with SW-620 colon; 8.22% (active) in the assay on MCF7 breast; -70.9% (active) with HCT-116 colon; 81.6% in the assay on HCC-2998 colon; 88% with KM12 colon.

On to `CC(C)N(C(=S)SSC(=S)N(C(C)C)C(C)C)C(C)C`, for which the growth is 105% with SR leukemia; 87.2% in the assay with RPMI-8226 leukemia; 111% in the assay with OVCAR-8 ovarian; 107% in the assay on OVCAR-5 ovarian; 78.7% in the assay with OVCAR-4 ovarian; 112% with SK-OV-3 ovarian. Further, the growth in the assay with IGROV1 ovarian was 92.2%; with OVCAR-3 ovarian, 108%; in the assay with HS 578T breast it was 106%; with NCI/ADR-RES ovarian, 104%; in the assay with T-47D breast, 86.8%; in the assay with BT-549 breast it was 107%. Moreover, the growth in the assay on MDA-MB-435 melanoma was 99.6%; in the assay on SW-620 colon, 105%; with MCF7 breast it was 90.3%; in the assay with HCT-116 colon it was 96.7%; in the assay with HCC-2998 colon, 113%; in the assay with KM12 colon, 108%.

Turning to `COc1cc(C2CC(c3ccc(C)cc3)=NN2C=O)ccc1Oc1nc2c(c(=O)n(C)c(=O)n2C)n1C` (centres undefined), the growth was 85.7% with SR leukemia; 72.1% in the assay with RPMI-8226 leukemia; 92.4% in the assay with OVCAR-8 ovarian; 102% in the assay with OVCAR-5 ovarian; 77.8% in the assay with OVCAR-4 ovarian; 124% with SK-OV-3 ovarian. In addition, the growth in the assay on IGROV1 ovarian was 82.6%; in the assay on OVCAR-3 ovarian it was 105%; in the assay on HS 578T breast, 80.2%; in the assay with NCI/ADR-RES ovarian, 63%; with T-47D breast, 80%; in the assay with BT-549 breast, 97.9%. Moreover, the growth is 62.7% with MDA-MB-435 melanoma; 102% in the assay on SW-620 colon; 77.1% in the assay on MCF7 breast; 81.8% with HCT-116 colon; 86.6% with HCC-2998 colon; 77.9% in the assay with KM12 colon.
